The values below come from publication PMC7862700, “An all-to-all approach to the identification of sequence-specific readers for epigenetic DNA modifications on cytosine”.

Common to all, as to assay: DAPPL (digital affinity profiling via proximity ligation, sequencing); 10 mM Tris-HCl pH 7.5, 50 mM NaCl, 1 mM DTT, 4% glycerol, room temperature, 30 min; GST-TFs on glutathione beads, 16-mer random dsDNA library, 0.1% formaldehyde crosslink after washing; high values mean tight binding
Experiment [1] deals with T1, FEV (Homo sapiens, UniProt Q99581 1-238).
T1 sequence: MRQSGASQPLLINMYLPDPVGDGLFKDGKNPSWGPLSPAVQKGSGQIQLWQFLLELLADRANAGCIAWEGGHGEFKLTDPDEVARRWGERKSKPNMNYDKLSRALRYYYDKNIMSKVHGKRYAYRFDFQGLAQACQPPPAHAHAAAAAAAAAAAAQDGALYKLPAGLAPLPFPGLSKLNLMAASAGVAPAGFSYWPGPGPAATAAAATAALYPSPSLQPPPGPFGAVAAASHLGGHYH
The note with it: protein: recombinant; tags: N-terminal GST; dsDNA, one strand shown. In a few lines:
(§1)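 Human transcription factors were made in yeast as GST fusions, captured on glutathione beads and barcoded with DNA. With a tag-only sample included, the pool was incubated with 200 nmole of a random double-stranded 16-mer DNA library in Tris/NaCl/DTT/glycerol buffer at room temperature for 30 min, then crosslinked with 0.1% formaldehyde after washing, ligated by proximity, amplified and sequenced. For binding signal, each hexamer's read frequency for a factor is divided by its frequency for the tag-only sample.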

Experiment [2] addresses ETV5 (Homo sapiens, UniProt P41161 1-510). The note with it: protein: recombinant; tags: N-terminal GST; dsDNA, one strand shown. In a few lines:
as §1

Experiment [3] concerns the target HSF1 (Homo sapiens, UniProt Q00613 1-529). The following applies: protein: recombinant; tags: N-terminal GST; chain copies: 3; dsDNA, one strand shown. In a few lines:
as §1

Experiment [4] has as its target T2, SPIC (Homo sapiens, UniProt Q8N5J4 1-248).
T2 sequence: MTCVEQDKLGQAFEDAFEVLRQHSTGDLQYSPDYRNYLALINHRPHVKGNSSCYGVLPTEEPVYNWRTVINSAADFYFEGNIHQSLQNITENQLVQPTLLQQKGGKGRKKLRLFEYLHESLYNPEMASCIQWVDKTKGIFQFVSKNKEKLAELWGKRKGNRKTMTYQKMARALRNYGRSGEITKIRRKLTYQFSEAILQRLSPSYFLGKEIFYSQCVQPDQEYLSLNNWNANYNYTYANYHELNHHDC
The note with it: protein: recombinant; tags: N-terminal GST; dsDNA, one strand shown. Put shortly: as §1

The target in experiment [5] is ELF4 (Homo sapiens, UniProt Q99607 1-663). The note with it: protein: recombinant; tags: N-terminal GST; dsDNA, one strand shown. Put shortly:
as §1

Experiment [6] has as its target T3, ELK4 (Homo sapiens, UniProt P28324-2 1-405).
T3 sequence: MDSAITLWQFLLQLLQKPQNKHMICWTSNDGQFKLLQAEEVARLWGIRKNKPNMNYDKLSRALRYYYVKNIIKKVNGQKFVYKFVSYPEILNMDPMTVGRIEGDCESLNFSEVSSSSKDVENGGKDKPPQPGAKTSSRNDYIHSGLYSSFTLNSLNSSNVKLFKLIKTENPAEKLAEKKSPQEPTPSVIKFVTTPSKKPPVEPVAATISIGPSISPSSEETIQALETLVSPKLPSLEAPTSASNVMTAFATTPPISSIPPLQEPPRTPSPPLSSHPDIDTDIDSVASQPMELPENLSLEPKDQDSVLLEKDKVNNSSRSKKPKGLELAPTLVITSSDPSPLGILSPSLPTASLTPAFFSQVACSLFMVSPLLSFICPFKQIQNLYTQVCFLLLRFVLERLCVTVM
The following applies: protein: recombinant; tags: N-terminal GST; dsDNA, one strand shown. Put shortly: as §1

For experiment [7], the target named is T4, ETV2 (Homo sapiens, UniProt O00321 1-342).
T4 sequence: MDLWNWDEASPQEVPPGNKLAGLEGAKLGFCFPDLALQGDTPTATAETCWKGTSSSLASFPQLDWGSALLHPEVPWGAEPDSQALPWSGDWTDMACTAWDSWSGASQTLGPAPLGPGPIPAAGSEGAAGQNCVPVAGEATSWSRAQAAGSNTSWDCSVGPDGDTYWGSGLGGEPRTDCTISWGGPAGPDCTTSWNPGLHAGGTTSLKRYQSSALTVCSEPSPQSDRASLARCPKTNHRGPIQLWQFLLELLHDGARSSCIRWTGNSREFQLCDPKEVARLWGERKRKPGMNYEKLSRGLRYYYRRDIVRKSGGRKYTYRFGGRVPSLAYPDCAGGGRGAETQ
The note with it: protein: recombinant; tags: N-terminal GST; dsDNA, one strand shown. In a few lines: as §1

In experiment [8] the target is T5, ELF3 (Homo sapiens, UniProt P78545 1-371).
T5 sequence: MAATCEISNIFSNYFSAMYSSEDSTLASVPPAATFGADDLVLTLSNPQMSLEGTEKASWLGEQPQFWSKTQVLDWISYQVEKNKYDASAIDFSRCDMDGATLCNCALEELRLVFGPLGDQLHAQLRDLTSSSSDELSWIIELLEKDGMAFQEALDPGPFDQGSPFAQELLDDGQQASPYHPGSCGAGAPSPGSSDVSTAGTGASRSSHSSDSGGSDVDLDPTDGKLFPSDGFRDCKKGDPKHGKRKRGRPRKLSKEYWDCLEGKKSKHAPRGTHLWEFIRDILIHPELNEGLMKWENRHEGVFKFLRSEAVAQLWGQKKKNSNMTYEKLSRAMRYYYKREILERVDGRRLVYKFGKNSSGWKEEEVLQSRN
The following applies: protein: recombinant; tags: N-terminal GST; dsDNA, one strand shown. In a few lines: as §1

Experiment [9] deals with CRX (Homo sapiens, UniProt O43186 1-299). The following applies: protein: recombinant; tags: N-terminal GST; dsDNA, one strand shown. In a few lines:
as §1

Experiment [10] concerns the target ETV1 (Homo sapiens, UniProt P50549 1-477). The note with it: protein: recombinant; tags: N-terminal GST; dsDNA, one strand shown. In a few lines: as §1
Experiment [11] deals with T6, ERF (Homo sapiens, UniProt P50548 1-548).
T6 sequence: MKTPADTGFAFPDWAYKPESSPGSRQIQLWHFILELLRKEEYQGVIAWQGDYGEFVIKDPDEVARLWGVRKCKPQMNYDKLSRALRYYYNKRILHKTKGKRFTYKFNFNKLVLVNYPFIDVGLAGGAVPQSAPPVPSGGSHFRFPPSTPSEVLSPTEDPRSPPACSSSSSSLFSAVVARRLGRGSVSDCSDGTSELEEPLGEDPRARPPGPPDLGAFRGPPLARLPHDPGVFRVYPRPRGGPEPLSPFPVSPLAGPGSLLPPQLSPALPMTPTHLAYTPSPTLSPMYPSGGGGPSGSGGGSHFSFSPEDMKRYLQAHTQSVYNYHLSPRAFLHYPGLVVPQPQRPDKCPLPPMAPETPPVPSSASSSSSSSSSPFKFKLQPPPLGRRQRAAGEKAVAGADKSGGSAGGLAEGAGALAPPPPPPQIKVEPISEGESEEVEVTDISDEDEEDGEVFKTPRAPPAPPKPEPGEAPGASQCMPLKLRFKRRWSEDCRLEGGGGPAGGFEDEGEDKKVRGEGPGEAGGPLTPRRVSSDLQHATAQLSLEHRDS
The note with it: protein: recombinant; tags: N-terminal GST; dsDNA, one strand shown. In a few lines: as §1

In experiment [12] the target is T7, ETV3L (Homo sapiens, UniProt Q6ZN32 1-361).
T7 sequence: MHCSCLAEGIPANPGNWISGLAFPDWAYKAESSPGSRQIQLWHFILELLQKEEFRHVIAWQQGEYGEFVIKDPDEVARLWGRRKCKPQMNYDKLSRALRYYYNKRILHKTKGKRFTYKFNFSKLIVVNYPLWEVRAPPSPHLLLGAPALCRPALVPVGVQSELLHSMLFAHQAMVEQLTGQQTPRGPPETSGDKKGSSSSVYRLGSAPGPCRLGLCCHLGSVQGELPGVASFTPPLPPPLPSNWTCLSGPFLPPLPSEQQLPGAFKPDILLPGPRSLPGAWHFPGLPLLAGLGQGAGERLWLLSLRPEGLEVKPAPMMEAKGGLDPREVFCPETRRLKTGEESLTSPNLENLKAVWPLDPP
The note with it: protein: recombinant; tags: N-terminal GST; dsDNA, one strand shown. In a few lines:
as §1

Experiment [13] addresses T8, ETS2 (Homo sapiens, UniProt P15036 1-469).
T8 sequence: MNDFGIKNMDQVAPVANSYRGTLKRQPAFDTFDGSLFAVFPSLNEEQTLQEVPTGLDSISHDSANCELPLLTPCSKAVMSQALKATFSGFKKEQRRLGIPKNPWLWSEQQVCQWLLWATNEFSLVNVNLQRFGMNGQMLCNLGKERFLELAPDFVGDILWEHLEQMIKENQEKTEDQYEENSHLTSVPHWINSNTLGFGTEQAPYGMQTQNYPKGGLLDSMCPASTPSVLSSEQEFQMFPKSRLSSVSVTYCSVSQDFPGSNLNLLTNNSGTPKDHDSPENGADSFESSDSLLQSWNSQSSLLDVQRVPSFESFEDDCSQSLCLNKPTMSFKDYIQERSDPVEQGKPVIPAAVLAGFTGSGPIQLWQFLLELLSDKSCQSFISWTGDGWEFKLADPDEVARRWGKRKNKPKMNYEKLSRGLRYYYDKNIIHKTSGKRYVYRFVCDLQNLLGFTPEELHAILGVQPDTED
The note with it: protein: recombinant; tags: N-terminal GST; dsDNA, one strand shown. Put shortly: as §1

Experiment [14] concerns the target T9, SPDEF (Homo sapiens, UniProt O95238 1-335).
T9 sequence: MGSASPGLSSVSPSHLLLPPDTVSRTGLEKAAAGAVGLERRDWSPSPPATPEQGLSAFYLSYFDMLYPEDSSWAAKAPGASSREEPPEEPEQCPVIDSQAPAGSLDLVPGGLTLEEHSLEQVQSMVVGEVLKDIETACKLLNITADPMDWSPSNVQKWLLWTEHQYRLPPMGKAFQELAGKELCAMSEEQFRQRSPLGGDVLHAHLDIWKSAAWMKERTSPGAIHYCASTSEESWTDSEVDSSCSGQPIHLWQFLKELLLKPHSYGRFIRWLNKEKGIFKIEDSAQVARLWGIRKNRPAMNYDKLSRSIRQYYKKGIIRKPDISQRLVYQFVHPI
The note with it: protein: recombinant; tags: N-terminal GST; dsDNA, one strand shown. In a few lines: as §1

Experiment [15] concerns the target T10, ETV7 (Homo sapiens, UniProt Q9Y603 1-341).
T10 sequence: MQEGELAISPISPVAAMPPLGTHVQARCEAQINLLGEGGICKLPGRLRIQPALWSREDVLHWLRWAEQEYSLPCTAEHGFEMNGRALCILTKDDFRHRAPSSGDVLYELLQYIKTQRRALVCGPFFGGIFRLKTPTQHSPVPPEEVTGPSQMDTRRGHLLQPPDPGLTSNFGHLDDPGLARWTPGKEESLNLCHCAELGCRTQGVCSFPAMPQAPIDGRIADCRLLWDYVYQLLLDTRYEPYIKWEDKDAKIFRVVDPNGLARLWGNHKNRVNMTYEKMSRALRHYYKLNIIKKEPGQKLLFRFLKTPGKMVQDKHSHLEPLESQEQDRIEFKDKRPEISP
The note with it: protein: recombinant; tags: N-terminal GST; dsDNA, one strand shown. In a few lines: as §1

In experiment [16] the target is T11, ELF5 (Homo sapiens, UniProt Q9UKW6-2 1-255).
T11 sequence: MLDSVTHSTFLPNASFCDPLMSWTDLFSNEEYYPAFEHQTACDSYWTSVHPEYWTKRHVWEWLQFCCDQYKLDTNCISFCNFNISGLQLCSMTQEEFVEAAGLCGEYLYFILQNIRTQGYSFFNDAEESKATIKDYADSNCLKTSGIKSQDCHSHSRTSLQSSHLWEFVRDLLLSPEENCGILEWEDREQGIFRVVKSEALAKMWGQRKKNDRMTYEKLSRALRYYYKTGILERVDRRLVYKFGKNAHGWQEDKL
The note with it: protein: recombinant; tags: N-terminal GST; dsDNA, one strand shown. In a few lines:
as §1

The target of experiment [17] is T12, ETV3 (Homo sapiens, UniProt P41162-2 1-143).
T12 sequence: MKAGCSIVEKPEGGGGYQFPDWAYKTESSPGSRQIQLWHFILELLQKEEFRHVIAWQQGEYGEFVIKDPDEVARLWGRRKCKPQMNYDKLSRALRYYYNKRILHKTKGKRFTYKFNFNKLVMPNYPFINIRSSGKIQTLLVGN
The following applies: protein: recombinant; tags: N-terminal GST; dsDNA, one strand shown. In a few lines: as §1

Experiment [18] deals with ETV6 (Homo sapiens, UniProt P41212 1-452). The note with it: protein: recombinant; tags: N-terminal GST; dsDNA, one strand shown. Put shortly:
as §1

Sequence of CRX (O43186 whole entry): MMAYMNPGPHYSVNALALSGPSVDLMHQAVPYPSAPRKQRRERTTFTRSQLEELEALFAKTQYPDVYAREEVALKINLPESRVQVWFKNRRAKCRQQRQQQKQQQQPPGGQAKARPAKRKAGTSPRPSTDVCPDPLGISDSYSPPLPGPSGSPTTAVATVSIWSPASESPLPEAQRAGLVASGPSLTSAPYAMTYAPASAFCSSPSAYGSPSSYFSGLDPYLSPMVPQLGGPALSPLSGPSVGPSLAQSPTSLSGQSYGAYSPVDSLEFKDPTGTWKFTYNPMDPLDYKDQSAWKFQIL
Sequence of ETV5 (P41161 whole entry): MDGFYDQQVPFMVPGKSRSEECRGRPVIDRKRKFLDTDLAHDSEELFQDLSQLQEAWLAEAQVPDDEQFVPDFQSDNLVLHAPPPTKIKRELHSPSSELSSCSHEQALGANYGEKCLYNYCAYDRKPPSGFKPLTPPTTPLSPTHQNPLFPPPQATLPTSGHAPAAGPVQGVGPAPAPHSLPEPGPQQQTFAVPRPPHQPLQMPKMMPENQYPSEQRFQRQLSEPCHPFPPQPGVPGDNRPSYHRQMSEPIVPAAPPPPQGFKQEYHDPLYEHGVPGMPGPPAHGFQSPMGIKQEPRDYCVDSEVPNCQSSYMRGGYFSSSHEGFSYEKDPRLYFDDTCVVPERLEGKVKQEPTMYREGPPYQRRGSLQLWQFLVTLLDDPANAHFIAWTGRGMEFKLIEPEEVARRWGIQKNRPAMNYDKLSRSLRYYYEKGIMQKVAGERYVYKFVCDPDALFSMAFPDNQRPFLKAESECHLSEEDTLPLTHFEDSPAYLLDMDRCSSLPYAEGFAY
Sequence of HSF1 (Q00613 whole entry): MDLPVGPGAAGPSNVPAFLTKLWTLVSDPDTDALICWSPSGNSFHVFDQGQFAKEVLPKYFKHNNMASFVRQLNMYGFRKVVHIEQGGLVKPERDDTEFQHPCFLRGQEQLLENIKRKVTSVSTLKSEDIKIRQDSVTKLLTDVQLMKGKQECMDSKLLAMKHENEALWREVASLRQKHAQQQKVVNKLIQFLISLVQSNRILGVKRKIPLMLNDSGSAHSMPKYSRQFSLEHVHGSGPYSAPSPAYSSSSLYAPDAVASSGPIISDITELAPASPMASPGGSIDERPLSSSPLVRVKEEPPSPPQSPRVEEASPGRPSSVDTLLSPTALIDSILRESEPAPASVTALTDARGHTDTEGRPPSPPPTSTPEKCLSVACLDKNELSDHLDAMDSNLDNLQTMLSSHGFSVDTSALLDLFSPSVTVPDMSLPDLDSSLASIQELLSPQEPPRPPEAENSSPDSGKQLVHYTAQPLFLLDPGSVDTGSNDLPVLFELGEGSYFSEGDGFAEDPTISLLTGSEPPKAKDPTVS
Sequence of ETV6 (P41212 whole entry): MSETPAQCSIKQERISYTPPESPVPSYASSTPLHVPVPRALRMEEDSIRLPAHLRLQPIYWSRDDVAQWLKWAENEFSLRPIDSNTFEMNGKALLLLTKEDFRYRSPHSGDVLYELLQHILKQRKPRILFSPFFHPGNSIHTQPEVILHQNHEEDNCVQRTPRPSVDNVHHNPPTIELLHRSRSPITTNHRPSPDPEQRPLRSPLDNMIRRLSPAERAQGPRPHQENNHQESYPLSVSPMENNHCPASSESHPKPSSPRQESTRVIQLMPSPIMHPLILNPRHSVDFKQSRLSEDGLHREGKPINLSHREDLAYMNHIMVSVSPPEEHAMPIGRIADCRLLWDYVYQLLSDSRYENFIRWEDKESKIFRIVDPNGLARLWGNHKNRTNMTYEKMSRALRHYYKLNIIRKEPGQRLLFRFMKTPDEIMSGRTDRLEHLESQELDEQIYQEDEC
Sequence of ELF4 (Q99607 whole entry): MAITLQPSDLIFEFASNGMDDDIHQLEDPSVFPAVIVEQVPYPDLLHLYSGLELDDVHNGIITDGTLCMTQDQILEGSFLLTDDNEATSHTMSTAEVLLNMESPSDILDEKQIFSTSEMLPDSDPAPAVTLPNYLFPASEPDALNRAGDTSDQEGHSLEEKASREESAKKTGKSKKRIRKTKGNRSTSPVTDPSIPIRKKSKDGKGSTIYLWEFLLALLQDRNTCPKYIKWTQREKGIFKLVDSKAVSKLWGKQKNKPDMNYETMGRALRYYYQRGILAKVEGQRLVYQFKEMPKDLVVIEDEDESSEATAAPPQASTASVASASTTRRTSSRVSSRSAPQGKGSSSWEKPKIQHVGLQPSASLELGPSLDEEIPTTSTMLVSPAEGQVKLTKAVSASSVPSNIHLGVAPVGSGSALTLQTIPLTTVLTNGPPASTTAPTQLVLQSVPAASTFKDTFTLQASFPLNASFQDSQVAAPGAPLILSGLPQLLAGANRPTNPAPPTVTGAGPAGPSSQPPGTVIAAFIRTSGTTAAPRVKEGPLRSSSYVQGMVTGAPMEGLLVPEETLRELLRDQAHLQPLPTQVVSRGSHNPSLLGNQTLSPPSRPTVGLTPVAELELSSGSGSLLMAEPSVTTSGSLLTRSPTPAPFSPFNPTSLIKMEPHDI
Sequence of ETV1 (P50549 whole entry): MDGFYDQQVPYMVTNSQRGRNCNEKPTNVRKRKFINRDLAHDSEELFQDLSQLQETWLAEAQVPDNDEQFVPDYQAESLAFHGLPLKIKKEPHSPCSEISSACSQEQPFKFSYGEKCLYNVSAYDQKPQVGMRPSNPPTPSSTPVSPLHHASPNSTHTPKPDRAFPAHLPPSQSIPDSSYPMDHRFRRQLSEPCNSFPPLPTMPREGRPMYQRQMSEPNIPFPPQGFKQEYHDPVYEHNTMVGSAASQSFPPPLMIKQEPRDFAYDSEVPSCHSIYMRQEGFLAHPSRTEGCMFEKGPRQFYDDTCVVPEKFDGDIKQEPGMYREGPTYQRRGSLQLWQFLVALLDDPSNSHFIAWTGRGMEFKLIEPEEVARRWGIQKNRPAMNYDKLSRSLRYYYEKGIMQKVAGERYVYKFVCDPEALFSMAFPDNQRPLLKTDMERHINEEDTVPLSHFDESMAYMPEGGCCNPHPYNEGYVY

With CACGTA, the binding signal was 1.1 fold enrichment (6-mer frequency, TF over GST control) in experiment [1]; 1.13 fold enrichment (6-mer frequency, TF over GST control) in experiment [2]; 1.05 fold enrichment (6-mer frequency, TF over GST control) in experiment [3]; 1.22 fold enrichment (6-mer frequency, TF over GST control) in experiment [4]; 1.2 fold enrichment (6-mer frequency, TF over GST control) in [5]; 1.23 fold enrichment (6-mer frequency, TF over GST control) in experiment [6]. Also, the binding signal in experiment [7] is 1.09 fold enrichment (6-mer frequency, TF over GST control); in [8], 1.18 fold enrichment (6-mer frequency, TF over GST control); in experiment [9], 1.06 fold enrichment (6-mer frequency, TF over GST control); in [10], 1.14 fold enrichment (6-mer frequency, TF over GST control); in [11] it was 1.19 fold enrichment (6-mer frequency, TF over GST control); in experiment [12] it was 1.17 fold enrichment (6-mer frequency, TF over GST control). In addition, the binding signal in experiment [13] is 1.14 fold enrichment (6-mer frequency, TF over GST control); in experiment [14], 1.15 fold enrichment (6-mer frequency, TF over GST control); in [15], 1.18 fold enrichment (6-mer frequency, TF over GST control); in experiment [16] it was 1.15 fold enrichment (6-mer frequency, TF over GST control); in experiment [17] it was 1.16 fold enrichment (6-mer frequency, TF over GST control); in experiment [18], 1.11 fold enrichment (6-mer frequency, TF over GST control).
